# According to PubChem BioAssay AID1851 (National Center for Advancing Translational Sciences (NCATS), 2009):
# The whole screen tested about 16,000 compounds, of which about 5,800 (36%) were called active. Another 23% or so got no clear call; they are omitted. Calls come from the whole dose curve; as a rule, active = well fitted curve in the direction sought with a large enough effect; inconclusive = small, poorly fitted or top-dose-only effect, or effect the other way; inactive = no such curve, though single readings can be large or run the other way. The list shows a part of the results.
# Biological target: Cytochrome P450 2C19 (Homo sapiens) (UniProt P33261)
# Sequence (P33261 whole entry, looked up): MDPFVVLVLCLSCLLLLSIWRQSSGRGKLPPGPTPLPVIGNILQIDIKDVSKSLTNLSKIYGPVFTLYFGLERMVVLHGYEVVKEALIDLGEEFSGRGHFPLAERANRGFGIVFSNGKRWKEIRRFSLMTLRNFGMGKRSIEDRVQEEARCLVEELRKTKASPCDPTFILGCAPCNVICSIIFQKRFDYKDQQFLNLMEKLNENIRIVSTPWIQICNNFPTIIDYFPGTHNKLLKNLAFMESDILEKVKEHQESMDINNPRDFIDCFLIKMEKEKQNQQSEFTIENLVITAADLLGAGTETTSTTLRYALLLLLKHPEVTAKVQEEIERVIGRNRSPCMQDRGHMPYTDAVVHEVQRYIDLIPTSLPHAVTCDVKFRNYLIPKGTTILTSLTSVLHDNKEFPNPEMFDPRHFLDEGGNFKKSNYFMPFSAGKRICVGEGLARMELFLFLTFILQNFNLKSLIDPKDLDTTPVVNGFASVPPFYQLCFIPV
# Assay: Cytochrome panel assay with activity outcomes
# Conditions: recombinant CYP, pro-luciferin dealkylation, luminescence, p450-cyp2c19; series mostly up to 57.1 µM
# % is set by controls: 0 for no effect and ±100 for the full control effect.
Compound,AC50,"activity, negative = inhibition"
Cc1ccccc1[C@@H](OCCN(C)C)c1ccccc1,inactive,
COc1ccc(C(C(=O)NC2CCCC2)N(Cc2ccc(F)cc2)C(=O)c2ccn[nH]2)cc1OC (stereo unspecified),10 µM (active),
CCN(CC)CCOC(=O)c1ccc(N)cc1,inactive,
CCC(C)(C)c1ccc(Oc2cccc(C(=O)O)c2)cc1,,-38.4% [at 11.4 µM] (inactive)
COCCn1c(=O)c(-c2cccc(Cl)c2)nc2cncnc21,inactive,
CN(CC(=O)N1CCN(c2ccccc2)CC1)S(=O)(=O)c1cnc[nH]1,2.24 µM (active),
Nc1nc(N)c(CCCCc2ccccc2)c(N)n1,,-22.9% [at 11.4 µM] (inactive)
CCc1ccccc1NC(=O)c1ccc(-n2c(C)ccc2C)cc1,15.8 µM (active),
FC(F)(F)c1ccc(N2CCN(c3cc(-c4ccccc4)nc4ncnn34)CC2)nc1,3.55 µM (active),
CCCCSCc1nc2nc(Cl)c(Cl)nc2[nH]1,2 µM (active),
Cc1oc(-c2cccc(Cl)c2)[n+]([O-])c1C,inactive,
N#CCCn1c(=O)c(CCc2ccccc2)nc2cnc(Oc3ccccc3)nc21,31.6 µM (active),
Cc1cc2nc(SCCOC(=O)Nc3ccc(Cl)cc3)nc(C)c2cc1C,0.794 µM (active),
COc1cc(/C=C2\SC(=S)N(Nc3ccccc3)C2=O)cc(OC)c1OC,11.2 µM (active),
CN1CCN(Cc2nc3cccc4c3c([n+]2[O-])-c2ccccc2-4)CC1,,-13.4% [at 11.4 µM] (inactive)
CC[C@H](NC(C)C)[C@H](O)c1ccc(O)c(O)c1,inactive,
CCOc1cc(/C=C2\C(=O)N(Cc3ccc(C)cc3)C(C)=C2C(=O)OC)ccc1O,3.98 µM (active),
Cc1ccc(-n2c(C)cc(C(=S)N3CCOCC3)c2C)cc1C,0.891 µM (active),
OCCN1CCN(C(=S)c2ccc(Br)cc2)CC1,4.47 µM (active),
CN1CCN(c2ncc3nc(-c4ccccc4)c(=O)n(CCc4ccccc4)c3n2)CC1,inactive,
O=C1CC[C@](CCc2nc3ccccc3[nH]2)(c2ccccc2)C(=O)N1,,-21.5% [at 11.4 µM] (inactive)
CCOC(=O)c1cc(CC)sc1NC(=O)C(c1ccccc1)c1ccccc1,8.91 µM (active),
NS(=O)(=O)c1cccc2c1c([N+](=O)[O-])cc1[nH]c(=O)c(=O)[nH]c12,inactive,
CCC(=O)O[C@@]1(C(=O)CCl)[C@@H](C)C[C@@H]2[C@H]3CCC4=CC(=O)C=C[C@@]4(C)[C@]3(F)[C@@H](O)C[C@@]21C,inactive,

Compound,AC50,"activity, negative = inhibition"
CCNc1ncc2nc(-c3ccccc3)c(=O)n(CCC#N)c2n1,inactive,
CCOc1ccc(C(=O)NC(=S)N(Cc2ccccc2)Cc2ccccc2)cc1,8.91 µM (active),
CNS(=O)(=O)c1ccccc1C(=N)c1ccccc1,,-10% [at 11.4 µM] (inactive)
CCn1c(CC(=O)Nc2ccc(C)cc2)nnc1SCC(=O)NCCc1ccccc1,22.4 µM (active),
CC(C)NCCCOc1ccc(Cl)cc1Br,8.91 µM (active),
COc1ccc(O[C@H]2C=C[C@@H](c3ccccc3)O[C@@H]2CO/N=C(\C)CCN2CCCc3nc(C)c(C)cc32)cc1,0.398 µM (active),
C(/C=C\c1ccccc1)=Nc1ccc2c(c1)Cc1ccccc1-2,3.98 µM (active),
O=C(O)C[C@H](Cc1ccccc1)C(=O)O,,-9.67% [at 11.4 µM] (inactive)
O=C(Cc1csc(Nc2nc(=S)[nH]c3ccccc23)n1)NCc1cccc(Cl)c1,0.794 µM (active),
Cc1ccc(C(=O)N2CCN(c3cc(=O)[nH]nc3-c3ccccc3)CC2)cc1,20 µM (active),
O=C(Nc1ccc(F)cc1F)c1cccn1-c1ncc(C(F)(F)F)cc1Cl,10 µM (active),
CC(=O)N1CC(=O)N(OCc2ccccc2)C1c1ccc(Cl)cc1Cl (stereo unspecified),3.16 µM (active),
Cc1ccc(NC(=O)/C(=C/c2cccc([N+](=O)[O-])c2)NC(=O)C2CCCCC2)c(C)c1,inactive,
O=[N+]([O-])c1ccc([C@@H](Nc2ccccc2)c2ccc3cccnc3c2O)cc1,3.98 µM (active),
Cc1ccc(Oc2ccccc2/C=C2\SC(=O)N(C)C2=O)cc1,6.31 µM (active),
COc1ccc(Nc2ncc3c(n2)CC(c2ccc(C)cc2)CC3=O)cc1 (stereo unspecified),8.91 µM (active),
Cc1c(Cl)c(S(N)(=O)=O)cc2c1=NC=NS=2(=O)O,,8.1% [at 11.4 µM] (inactive)
N/C(CC/C(N)=N/O)=N\O,,20.3% [at 11.4 µM] (inactive)
O=C(c1cnccn1)N1CCC2(CCCN(Cc3nccs3)C2)CC1,15.8 µM (active),
CN(C)C(=O)c1ccc(-c2ccc3ncnc(N4CCC(C(=O)O)CC4)c3c2)cc1,inactive,
COc1ccc(Cc2nnc(NC(=O)c3ccco3)s2)cc1,14.1 µM (active),
COc1cccc(Nc2ncc3ncc(=O)n(CCC#N)c3n2)c1,inactive,
CCNc1ccc(Br)cc(C(=O)/C=C/c2ccc3c(c2)OCO3)c1=O,3.98 µM (active),
COc1ccc(-c2cc(C(=O)O)c3c(C)nn(-c4ccccn4)c3n2)cc1,inactive,

Compound,AC50,"activity, negative = inhibition"
Cn1c(=O)c2[nH]c(CCC(=O)O)nc2n(C)c1=O,,12% [at 11.4 µM] (inactive)
CCOC(=O)C1(C(=O)O)NC(=O)CC1c1ccccc1 (stereo unspecified),inactive,
COc1cc(C2SCCCCCCCCCCSC(c3ccc(O)c(OC)c3)SCCCCCCCCCCS2)ccc1O (stereo unspecified),,20.3% [at 11.4 µM] (inactive)
O=C(O)Cc1c[nH]c2ccc(O)cc12,inactive,
S=C1SCN(C2CCCCCCCCCCC2)CN1C1CCCCCCCCCCC1,3.98 µM (active),
Cc1cc(C)cc(-n2nnnc2-c2cn(C)nc2C(F)(F)F)c1,2.51 µM (active),
COc1ccc(-n2c(=O)c(-c3ccc(F)cc3)nc3cncnc32)cc1,inactive,
COc1ccccc1S(=O)(=O)Nc1ccc(-c2nnc3n2CCCCC3)cc1,inactive,
O=C(Nc1ccccc1)C(Cc1ccccc1)NC(=O)C12CC3CC(CC(C3)C1)C2 (stereo unspecified),inactive,
O=C(Nc1ccccc1)c1ccccc1CC[N+](=O)[O-],17.8 µM (active),
N=c1nc(N)nc(N)n1-c1ccc(S(N)(=O)=O)cc1,,36.5% [at 11.4 µM] (inactive)
Cc1cccc(C(=O)N/N=C/c2ccc(OCC(=O)N3CCCCC3)cc2)c1,inactive,
CCOC(=O)CCCN,,31.2% [at 11.4 µM] (inactive)
CC(=O)NCCNc1ccnc(-c2ccccc2C)n1,inactive,
CC1CCN(CC(=O)Nc2cccc([N+](=O)[O-])c2)CC1,4.47 µM (active),
Cc1ccccc1NC(=O)/C(=C/c1ccccc1)c1ccccc1,10 µM (active),
Nc1nc(Nc2ccccc2)nc2c1ncn2[C@@H]1O[C@@H](CO)[C@H](O)[C@@H]1O,inactive,
NC[C@@H]1O[C@H](C23CC4CC(CC(C4)C2)C3)Cc2c1ccc(O)c2O,inactive,
Cc1cc(C(C)(C)C)c(O)c(C)c1CC1=NCCN1,inactive,
COc1cc(-c2nnc(COC(=O)c3c4c(nc5ccccc35)CCCC4)o2)cc(OC)c1OC,1.78 µM (active),
Cc1ccc(-c2noc(CN3CCN(C(c4ccccc4)c4ccccc4)CC3)n2)cc1,17.8 µM (active),
COCCn1c(=O)c(-c2cn(C)c3ccccc23)nc2cnc(OCc3ccccc3)nc21,inactive,
COc1ccc(N(CC(=O)Nc2cccc(C)c2)S(=O)(=O)c2c(C)n[nH]c2C)cc1,0.794 µM (active),
COc1ccc(CCn2c3c(c(=O)[nH]c2=O)C(NC(=O)c2cccs2)(C(F)(F)F)C(=O)N3)cc1OC (stereo unspecified),inactive,

Compound,AC50,"activity, negative = inhibition"
O=C(Nc1ccc(N2CCCCC2)cc1)c1cncc(Br)c1,17.8 µM (active),
Cc1nnc(NC(=O)c2oc3c(ccc4ccccc43)c2C)s1,10 µM (active),
O=C(C[C@@H]1C=Cc2ccccc2N1C(=O)c1ccccc1)c1ccccc1,0.501 µM (active),
CC1CCC(C(=O)O)([C@H](Br)C(=O)O)CC1 (stereo partly specified),,-0.894% [at 11.4 µM] (inactive)
Cc1nn(Cc2c(F)c(F)c(F)c(F)c2F)c(C)c1NC(=O)c1cccc(COc2ccc(Cl)cc2)c1,14.1 µM (active),
Brc1cc2c(cc1/C=N/Nc1nc(N3CCCC3)nc(N3CCOCC3)n1)OCO2,7.94 µM (active),
COc1ccc(N(CC(=O)NN=C2CCCC2)S(=O)(=O)c2ccccc2)cc1,6.31 µM (active),
COc1ccccc1CN1CCC2(CC1)CCN(C(C)=O)CC2,inactive,
COc1cc(S(C)=O)ccc1-c1nc2ncccc2[nH]1 (stereo unspecified),inactive,
Cc1ccc(C(=O)Oc2cc(C)n(C)c(=O)c2)cc1,inactive,
COCC(=O)N1CCC2(CC1)CN(C(=O)Nc1ccccc1)C2,5.01 µM (active),
Nc1nc(SCc2ccccc2[N+](=O)[O-])c2[nH]cnc2n1,1 µM (active),
Cc1ccc2cc(CCNC(=O)c3ccc(Br)o3)c(=O)[nH]c2c1,2.24 µM (active),
C=C(C)[C@@H]1CC=C(C(=O)O)CC1,inactive,
CC1(C)CC(=O)C(C(c2cccc(O)c2O)C2C(=O)CC(C)(C)CC2=O)C(=O)C1,,26% [at 11.4 µM] (inactive)
COc1ccc(-c2nc3cnc(N4CCNCC4)nc3n(Cc3cccs3)c2=O)cc1,inactive,
CN(C)c1ncc2nc(-c3cccs3)c(=O)n(CCc3ccccc3)c2n1,inactive,
CC(=O)OCC(=O)[C@]12OC(C)(C)O[C@@H]1C[C@H]1[C@H]3CC=C4C[C@@H](O)CC[C@]4(C)[C@H]3CC[C@]12C,,4.13% [at 11.4 µM] (inactive)
NC(=O)C[C@H](N)C(N)=O,,-4.71% [at 11.4 µM] (inactive)
CCn1c(/C=C2/C(=O)N(C)c3ccccc32)nc2ccccc2c1=O,15.8 µM (active),
CC1(C)O[C@@H]2C[C@H]3[C@H]4C[C@H](F)C5=CC(=O)CC[C@]5(C)[C@@H]4[C@H](O)C[C@]3(C)[C@]2(C(=O)CO)O1,inactive,
Cc1ccc(NS(=O)(=O)c2cc(C(=O)NCc3ccccn3)ccc2Cl)cc1,5.01 µM (active),
Cn1c(-c2ccc(F)cc2)cnc1NCc1cccc(F)c1,6.31 µM (active),
O=C(NCC1CCCO1)c1onc(CSc2ccccc2F)c1C(=O)O (stereo unspecified),inactive,
